Assay outcomes from PubChem BioAssay.
Hits are enriched below; roughly 4.4% of the tested compounds scored in any of these assays.
PfHsp90 set2 – reduces growth (ATP signal) of yeast expressing P. falciparum Hsp90 | hit rate 0.32% among 310,000 | inhibition, % at 9.4 µM | AID 504621 | S. cerevisiae expressing PfHsp90, BacTiter-Glo ATP, 48 h; yeast lacking PDR1 and PDR3 efflux regulators;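 active = every replicate shows inhibition above about 80%, whatever the replicate mean, limit read from the data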;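 also: 0% = DMSO neutral controls and 100% = 20 µM radicicol positive controls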
tim10-1 inh – growth inhibitors of tim10-1 mutant yeast. S. cerevisiae tim10-1 ts strain growth, BacTiter-Glo, 24 h. inhibition, % at 20 µM. hit rate 2.2% among 330,000;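 active = inhibition of at least 40%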;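 also: mutant grown at 25 °C; 0% = DMSO wells with yeast and 100% = wells holding no yeast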
SKKanGAS inh – blocks kanamycin growth of S. pyogenes SKKanGAS strain. BacTiter-Glo, 6 h. inhibition, % at 7.5 µM. hit rate 1.3% among 300,000;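 active = mean replicate score, as percent of positive control median, at least 50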;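 also: strain carries kanamycin resistance gene driven by streptokinase promoter and grows in 40 µg/ml kanamycin; loss of luminescence reflects streptokinase promoter inhibition or plain growth inhibition; 0% = median of DMSO wells and 100% = positive control at its reference dose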
TIM10 inh – inhibits growth of TIM10 yeast strain; AID 463195; hit rate 1.4% among 330,000; inhibition, % at 10 µM; S. cerevisiae TIM10 strain growth, BacTiter-Glo luminescence, 24 h;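 active = inhibition of 40% or more at the single tested concentration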;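 also: wild-type TIM10 isogenic control strain grown at permissive 25 °C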
tim23-1 inh – growth inhibitors of tim23-1 mutant yeast; hit rate 1.3% among 330,000; inhibition, % at 20 µM; S. cerevisiae tim23-1 growth, BacTiter-Glo luminescence, 24 h;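 active = growth inhibition of the mutant yeast at or above 50%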;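 also: temperature-sensitive mutant grown at 25 °C; plate controls were DMSO-treated mutant yeast for no effect and medium wells lacking yeast for full effect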
tim10-1 conf – confirmation of tim10-1 mutant yeast growth inhibitors. shares compounds with tim10-1 inh. S. cerevisiae tim10-1 ts strain growth, BacTiter-Glo, 24 h. inhibition, % at 20 µM. hit rate 56% among 7,400. AID 463213;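 active = inhibition of yeast growth at or above a set limit in either of two repeat tests at 20 µM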;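 also: tim10-1 mutant grown at permissive 25 °C to find synthetic lethal compounds; 0% = DMSO yeast wells and 100% = medium wells without yeast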
* hit, by the source's call; / = no result shown.

SMILES	PfHsp90 set2	tim10-1 inh	SKKanGAS inh	TIM10 inh	tim23-1 inh	tim10-1 conf
O=[N+]([O-])c1cccc(N/N=C/c2cc([N+](=O)[O-])ccc2O)c1	-4	-19	-4	-18	-12	/
CNc1ccccc1C(C)(C)c1cc(-c2cccc([N+](=O)[O-])c2)no1	1	43*	19	37	27	33*
CCOC(=O)CSc1cc(-c2ccccc2)nc2ncnn12	9	44*	-14	34	36	35*
N#CC(C#N)=CC1=C2OC(c3ccccc3)=CC(c3ccccc3)=C2CCC1	-18	48*	13	23	43	13
COc1ccc([C@H]2CC(=O)C=C(c3ccc4ncccc4c3)C2)cc1OC	-6	-5	/	3	13	/
O=C(c1cc(-c2ccc(O)cc2)on1)N1CCN(c2ccccc2)CC1	-6	28	11	21	42	/
c1cncc(-c2nc(NCc3ccco3)c3ccccc3n2)c1	-22	41*	-6	16	30	37*
c1ccc(-c2cc(-c3nnc4n3N=C(c3ccc5ccccc5c3)CS4)[nH]n2)cc1	-21	48*	35	10	26	8
CCn1cc(/C=C(\NC(=O)c2ccc(OC)c(OC)c2)C(=O)NCCCN2CCOCC2)c2ccccc21	4	-7	-1	4	-2	/
CCOC(=O)C(=CNc1cc(C)nn1-c1ccc(Cl)cc1)C(=O)OCC	9	24	-7	14	-9	/
CCCCCCC(=O)c1c(C)[nH]c(C(=O)OCC)c1C	-11	40*	-6	9	27	19
Cc1ccc(N2C(=O)N3[C@H]4c5ccccc5OC[C@@H]4[C@@H](c4ccccc4)[C@@]3(C)C2=O)cc1	-11	49*	0	7	24	19
Cn1ncc(Cl)c1C(=O)Nc1cc(C(F)(F)F)ccc1F	/	47*	1	-3	4	10
CC(=C/c1ccc(C(C)C)cc1)/C=N/NC(=O)CSc1ccccn1	-2	47*	68*	29	-1	20
CN(C(=O)c1cccc(S(=O)(=O)N2CCCC2)c1)C1CCCCC1	7	28	/	17	15	/
O=C(N1CCN(c2ccccc2F)CC1)C12CC3CC(CC(C3)C1)C2	4	38	5	24	34	/
Cc1ccc(-c2cc(-c3ccc(F)cc3)nc(N)c2C#N)o1	-4	12	9	6	15	/
COc1ccc(C)cc1N(C(=O)c1ccco1)C(C(=O)NC1CCCC1)c1cc(OC)c(OC)c(OC)c1 (stereo not drawn)	12	22	0	-4	9	/
COc1ccc(N2CC(C(=O)OCC(=O)c3ccc(C)cc3)CC2=O)cc1 (stereo not drawn)	16	28	-2	11	12	/
CCSc1nnc2ccc(-c3ccc(C)cc3)nn12	-14	45*	0	-5	38	24
CC(C)n1c(-c2ccco2)csc1=Nc1cccnc1	16	49*	4	18	35	32*
COc1cccc(-c2nnc3sc(-c4ccccn4)nn23)c1	-10	18	3	-25	37	/
OCCN1CCN(CCCN2c3ccccc3Sc3ccc(Cl)cc32)CC1	16	43*	4	19	-1	28
Cn1cccc1Cc1nnc(SCC(=O)Nc2ccc(F)cc2)n1CCc1ccccc1	-24	42*	3	12	38	20
CCN1C[C@@H]2[C@@H]3C(=O)N(C)C(=O)[C@@H]3[C@](CC)(C1=O)N2C(=O)c1ccc(C)cc1	-15	/	/	/	/	/
O=C(Nc1cc(Cl)ccc1N1CCCC1)C1=COCCO1	9	6	/	5	12	/
CCOc1cc(/C=C2\N=C(SC)SC2=O)cc([N+](=O)[O-])c1OC(C)=O	26	42*	8	15	46	26
COc1ccc(CC(=O)NNC(=O)c2ccco2)cc1	5	-6	-4	4	10	/
O=C(Nc1ccc(C(F)(F)F)cc1)C1CCN(c2cnccn2)CC1	23	41*	-2	10	28	2
Cc1c(/C=C/C(=O)c2ccccc2O)cnn1C	14	50*	-2	37	39	39*
